Measured values: PubChem BioAssay (NCATS)
“And” between values parts separate entries of the source, which are not always exact repeats. Equal values may be shown once. Inconclusive results are not listed. A call without a number means that no potency is given here. The source made the active and inactive calls. Unless noted, calls follow the shape of the dose curve; as a rule, active = well fitted curve in the direction sought with a large enough effect; inconclusive = small, poorly fitted or top-dose-only effect, or another doubt; inactive = no such curve, though single readings can be large; an effect the other way counts as inactive or inconclusive.

Legend:
[1] = Cell Viability - Jurkat (AID 426;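 active = dose-dependent loss of cell ATP signal giving a full or clear fitted curve, ranked by lower potency value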; also: potency is read from the fitted curve at half-maximal effect); conditions: qHTS
In short: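 Cytotoxicity taken as drop in cellular ATP (CellTiter-Glo luminescence, 20 min room temperature) after 40 hr, 37C treatment of 5000 Jurkat Clone E6-1 cells per well; concentration-response fitted with Hill equation for AC50.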

[2] = Cell Viability - Hek293 (AID 427;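 active = compounds whose dose-response curve shows a full or clear partial loss of cell viability, called from curve shape rather than a numeric limit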;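 also: potency is read from the fitted curve at half-maximal effect; cells exposed to compound for 40 hours at 37 °C before reading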); conditions: qHTS
In short: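 Luminescent ATP content (CellTiter-Glo, 20 min at room temperature) was measured after a 40 hr, 37 °C compound exposure of HEK293 cells. AC50 values came from Hill-equation fits of qHTS concentration-response data normalized to DMSO and 100 uM tamoxifen.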

[3] = Cell Viability - SK-N-SH (AID 435; calls by dose curve;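 also: potency is read from the fitted curve at half-maximal effect; compound exposure lasted 40 h at 37 °C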); conditions: SK-N-SH neuroblastoma cell viability qHTS
In short: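 SK-N-SH neuroblastoma cells (1500/well) treated 40 h at 37 °C in complete medium; viability read as cellular ATP by CellTiter-Glo luminescence. Normalized to DMSO and 100 uM tamoxifen; AC50 from Hill fits of qHTS concentration-response.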

[4] = Cell Viability - SH-SY5Y (AID 544); conditions: SH-SY5Y neuroblastoma cell viability; viability change, negative = cytotoxic: at 92.2 µM (top of the series); also: nearly all actives have a fitted effect of over 55% in size; also: potency is read from the fitted curve at half-maximal effect
In short: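 Cytotoxicity measured via ATP-dependent luciferase luminescence (CellTiter-Glo) following 40 h, 37 °C exposure of 1500 SH-SY5Y cells per well. Concentration-response data were fitted with the standard Hill equation to give AC50.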

[5] = Cell Viability - Renal Proximal Tubule (AID 545); conditions: renal proximal tubule cells viability, primary cells of rat origin; activity change, negative = cytotoxicity: at 91.7 µM (top of the series); also: nearly all actives have a fitted effect of over 40% in size; also: potency is read from the fitted curve at half-maximal effect
In short: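 Rat renal proximal tubule primary cells, 1000/well, exposed to compounds for 40 hr at 37 °C in complete medium; cellular ATP read by CellTiter-Glo luminescence. AC50 from concentration-response fitted with standard Hill equation.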

[6] = Cell Viability - LYMP2-001 (AID 921); conditions: LYMP2-001 lymphoblastoid cell viability; series mostly up to 92.2 µM; also: nearly all actives have a fitted effect of over 70% in size; also: potency is read from the fitted curve at half-maximal effect
In short: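 Human lymphoblastoid LYMP2-001 cells, 2500 per well, in complete medium, treated 24 h at 37 C. Viability from cellular ATP by CellTiter-Glo luminescence; AC50 from Hill-equation fits of qHTS concentration-response.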

[7] = MultiTox-Fluor Cytotoxicity Assay - LYMP1-002 - Dead Cells (AID 960); conditions: LYMP1-002 lymphoblastoid cells, dead-cell protease fluorescence; series mostly up to 46.1 µM; also: nearly all actives have a fitted effect of over 60% in size; also: potency is read from the fitted curve at half-maximal effect
In short: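 Dead-cell fluorescence (Ex/Em 485/520) after 16 h compound exposure at 37 C of LYMP1-002 lymphoblastoid cells in complete medium; AC50 by Hill equation, with data scaled between DMSO and 15 uM tetraoctylammonium bromide.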

[8] = Cell Viability - LYMP2-005 (AID 967); conditions: LYMP2-005 lymphoblastoid cell viability; series mostly up to 92.2 µM; also: potency is read from the fitted curve at half-maximal effect
In short: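 Human lymphoblastoid LYMP2-005 cells, 2,500 per well in complete medium, rested 5 h at 37C then compound-treated 24 h at 37C. Intracellular ATP read by CellTiter-Glo luminescence after 30 min at room temperature; AC50 from Hill-equation fits of concentration-response data.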

[9] = Cell Viability - LYMP2-015 (AID 971); conditions: LYMP2-015 lymphoblastoid cell viability; series mostly up to 92.2 µM; also: nearly all actives have a fitted effect of over 55% in size; also: potency is read from the fitted curve at half-maximal effect
In short: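 Cytotoxicity readout: decrease in intracellular ATP (CellTiter-Glo luminescence) in 2500 LYMP2-015 lymphoblastoid cells/well after 24 h compound exposure at 37 C. Concentration-response data fitted with the standard Hill equation to give AC50.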

[10] = Cell Viability - LYMP2-010 (AID 981); conditions: LYMP2-010 lymphoblastoid cell viability, qHTS; series mostly up to 92.2 µM;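 also: cells exposed to compound for 24 hours at 37 °C; nearly all actives have a fitted effect of over 55% in size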; also: potency is read from the fitted curve at half-maximal effect
In short: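 CellTiter-Glo ATP luminescence measured cytotoxicity after 24 h compound exposure at 37 C. LYMP2-010 cells were seeded at 2500/well, with tetraoctylammonium bromide as control; concentration-response curves gave AC50 values by the Hill equation.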

[11] = Cell Viability - LYMP2-024 (AID 988); conditions: LYMP2-024 lymphoblastoid cell viability; series mostly up to 92.2 µM; also: nearly all actives have a fitted effect of over 60% in size; also: potency is read from the fitted curve at half-maximal effect
In short: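 Cytotoxicity was taken as a decrease in ATP (CellTiter-Glo luminescence) after 24 hr compound exposure at 37 C of LYMP2-024 lymphoblastoid cells, 2500 cells/well. Concentration-response data were fitted to the Hill equation to give AC50.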

[12] = target: Thyroid hormone receptor beta (Homo sapiens) (UniProt P10828); assay: qHTS assay for small molecule agonists of thyroid hormone receptor beta signaling (AID 588545; calls by dose curve); conditions: TR-UAS-bla GripTite HEK 293, beta-lactamase ratio, agonist mode, 18 h; series mostly up to 76.7 µM
In short: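 Stimulation of a TR-driven beta-lactamase reporter was quantified in GripTite HEK 293 cells. Compound series ran for 18 hrs; curves were normalized to T3 and DMSO controls and fitted to yield EC50.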

[13] = qHTS assay for small molecule antagonists of retinoid X receptor alpha signaling (AID 588546; active = well fitted inhibition curve with a large enough effect in the signal ratio, with a control signal flat, not every such curve was filed as active; the % refers to the signal ratio;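 also: cells stimulated with 9-cis-retinoic acid as agonist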); conditions: HEK293T RXRa-UAS-bla, beta-lactamase ratio, antagonist mode; measured here: W530 green channel, cytotoxicity proxy
In short: (§1)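 Beta-lactamase reporter inhibition, read as CCF4 fluorescence ratio (ex 405, em 460/530 nm) after 2 h at RT. HEK293T UAS-bla cells, 2500/well, were stimulated with 9-cis-RA at 500 or 100 nM final alongside test compound for 18 h at 37 C.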

[14] = target: Retinoic acid receptor RXR-alpha (Homo sapiens) (UniProt P19793); assay: as above; conditions: HEK293T RXRa-UAS-bla, beta-lactamase ratio, antagonist mode
In short: as §1

[15] = qHTS assay for small molecule disruptors of the mitochondrial membrane potential - 5 hr assay (AID 651755; calls by dose curve; also: nearly all actives have a fitted effect of over 40% in size; also: potency is read from the fitted curve at half-maximal effect); conditions: JC-1-type ratio dye; series mostly up to 92.2 µM
In short: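 Membrane-potential dye readout: red aggregate (540 ex/590 em) versus green monomer (490 ex/535 em) fluorescence after 30 min dye loading, following 5 hr compound exposure at 37C of overnight-plated HepG2 cells.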

[16] = target: Thyroid hormone receptor beta (Homo sapiens) (UniProt P10828); assay: qHTS assay for small molecule antagonists of thyroid hormone receptor beta signaling (AID 588547; active = well fitted inhibition curve with a large enough effect in the signal ratio, with a control signal flat, not every such curve was filed as active; the % refers to the signal ratio;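 also: cells stimulated with 0.4 nM T3 agonist during compound exposure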); conditions: TR-UAS-bla HEK293, beta-lactamase ratio, antagonist mode, 18 h
In short: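 Inhibition of T3-driven (0.4nM final) beta-lactamase reporter activity was measured over 0.59 nM to 92 uM compound after 18 h at 37 C. The cells were GripTite HEK293 TR-UAS-bla in charcoal/dextran-stripped serum, with CCF4 ratio read-out and IC50 from Hill fits.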

[17] = target: Voltage-gated inwardly rectifying potassium channel KCNH2 (Homo sapiens) (UniProt Q12809); assay: qHTS Assay for Small Molecule Inhibitors of the Human hERG Channel Activity (AID 588834); conditions: U2OS BacMam hERG, FluxOR thallium flux fluorescence; series mostly up to 92.2 µM;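 also: top concentration of the series differs between compounds; lower thallium flux fluorescence means stronger hERG block; nearly all actives have a fitted effect of over 50% in size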
In short: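 Thallium serves as surrogate for K+ influx through BacMam-delivered hERG in U2OS cells. Compounds are added for about 10 minutes after dye loading; stimulation buffer then starts flux, monitored kinetically on FDSS.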

[18] = qHTS assay for small molecule antagonists of the retinoid-related orphan receptor gamma (ROR-gamma) signaling pathway - cell viability counter screen (AID 720652; active = well fitted curve in the direction sought with a large enough effect in the repeat runs; an effect the other way counts as inactive or inconclusive;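 also: CHO reporter cells with doxycycline-induced ROR-gamma expression; compound exposure lasted 16 hr before ATP read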); conditions: RORgamma reporter cell line viability counter screen; series mostly up to 92.2 µM
In short: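 Cytotoxicity counter screen: intracellular ATP (CellTiter-Glo luminescence) measured in the doxycycline-induced CHO RORE-luciferase reporter line after 16 hr compound exposure at 37 C, 5% CO2.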

[19] = target: Nuclear receptor subfamily 1 group I member 2 (Rattus norvegicus) (UniProt Q9R1A7); assay: qHTS assay for small molecule activators of the rat pregnane X receptor (rPXR) signaling pathway (AID 651751; call rule not given here); conditions: rPXR reporter cells, luciferase (One-Glo), 24 h
[20] = Cell Viability - HepG2 (AID 433; calls by dose curve;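 also: potency is read from the fitted curve at half-maximal effect; potency for ATP loss meaning cytotoxicity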); conditions: qHTS
In short: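 HepG2 cells, 1500 per well, treated 40 hr at 37 °C in complete medium; viability from intracellular ATP by CellTiter-Glo luminescence. Normalized to DMSO and 100 uM tamoxifen; AC50 from Hill fit of qHTS concentration-response.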

Chain of Voltage-gated inwardly rectifying potassium channel KCNH2 (Homo sapiens) (Q12809 whole entry, looked up): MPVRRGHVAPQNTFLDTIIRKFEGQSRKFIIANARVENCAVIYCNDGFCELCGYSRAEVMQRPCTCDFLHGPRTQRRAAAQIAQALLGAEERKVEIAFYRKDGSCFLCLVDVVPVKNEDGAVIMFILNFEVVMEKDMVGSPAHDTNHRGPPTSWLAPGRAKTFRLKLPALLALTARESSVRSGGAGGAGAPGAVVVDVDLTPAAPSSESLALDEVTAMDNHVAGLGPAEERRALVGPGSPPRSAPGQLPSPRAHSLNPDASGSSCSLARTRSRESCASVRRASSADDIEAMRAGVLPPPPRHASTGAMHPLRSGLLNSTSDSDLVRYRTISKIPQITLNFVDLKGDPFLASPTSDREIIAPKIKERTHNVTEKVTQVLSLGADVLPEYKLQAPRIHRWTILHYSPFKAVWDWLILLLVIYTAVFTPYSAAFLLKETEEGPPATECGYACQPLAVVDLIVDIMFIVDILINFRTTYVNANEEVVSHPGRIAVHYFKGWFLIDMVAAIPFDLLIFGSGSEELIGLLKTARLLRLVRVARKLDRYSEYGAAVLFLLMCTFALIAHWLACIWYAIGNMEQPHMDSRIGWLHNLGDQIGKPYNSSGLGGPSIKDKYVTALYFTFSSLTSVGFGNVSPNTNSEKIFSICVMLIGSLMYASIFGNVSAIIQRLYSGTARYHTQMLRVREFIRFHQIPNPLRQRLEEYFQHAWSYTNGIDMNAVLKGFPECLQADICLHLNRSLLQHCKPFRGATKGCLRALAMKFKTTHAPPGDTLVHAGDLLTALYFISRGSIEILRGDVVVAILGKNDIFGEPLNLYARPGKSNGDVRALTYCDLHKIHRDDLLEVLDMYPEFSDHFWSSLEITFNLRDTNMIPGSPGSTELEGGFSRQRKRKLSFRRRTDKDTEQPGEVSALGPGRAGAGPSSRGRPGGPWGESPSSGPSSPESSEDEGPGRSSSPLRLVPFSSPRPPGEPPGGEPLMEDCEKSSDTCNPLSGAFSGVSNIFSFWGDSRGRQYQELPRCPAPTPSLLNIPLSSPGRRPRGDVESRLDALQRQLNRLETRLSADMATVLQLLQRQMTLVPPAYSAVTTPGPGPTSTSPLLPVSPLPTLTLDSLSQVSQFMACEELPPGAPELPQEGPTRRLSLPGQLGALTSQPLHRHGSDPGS
Chain of Nuclear receptor subfamily 1 group I member 2 (Rattus norvegicus) (Q9R1A7 whole entry, looked up): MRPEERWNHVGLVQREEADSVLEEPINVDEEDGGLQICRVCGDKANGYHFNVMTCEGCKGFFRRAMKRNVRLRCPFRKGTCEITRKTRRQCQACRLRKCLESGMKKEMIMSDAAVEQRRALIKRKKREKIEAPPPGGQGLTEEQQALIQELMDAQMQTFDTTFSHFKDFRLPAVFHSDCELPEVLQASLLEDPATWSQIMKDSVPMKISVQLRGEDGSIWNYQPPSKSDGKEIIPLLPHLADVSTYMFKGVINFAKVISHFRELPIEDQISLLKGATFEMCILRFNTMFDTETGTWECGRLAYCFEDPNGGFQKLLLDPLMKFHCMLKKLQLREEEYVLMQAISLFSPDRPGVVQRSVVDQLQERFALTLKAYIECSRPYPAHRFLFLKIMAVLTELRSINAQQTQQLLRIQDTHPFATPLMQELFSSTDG
Chain of Thyroid hormone receptor beta (Homo sapiens) (P10828 whole entry, looked up): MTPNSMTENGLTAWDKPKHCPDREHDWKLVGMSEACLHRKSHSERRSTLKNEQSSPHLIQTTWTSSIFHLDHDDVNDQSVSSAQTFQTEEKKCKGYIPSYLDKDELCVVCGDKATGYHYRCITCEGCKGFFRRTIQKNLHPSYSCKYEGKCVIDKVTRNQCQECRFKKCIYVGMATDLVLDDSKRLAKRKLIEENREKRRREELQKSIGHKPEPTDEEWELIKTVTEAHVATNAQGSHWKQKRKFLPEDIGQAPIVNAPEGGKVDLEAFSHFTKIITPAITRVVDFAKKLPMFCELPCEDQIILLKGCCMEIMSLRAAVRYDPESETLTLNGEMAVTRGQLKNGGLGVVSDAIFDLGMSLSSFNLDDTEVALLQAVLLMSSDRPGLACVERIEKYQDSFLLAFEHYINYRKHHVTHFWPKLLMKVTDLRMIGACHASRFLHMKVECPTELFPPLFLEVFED
Chain of Retinoic acid receptor RXR-alpha (Homo sapiens) (P19793 whole entry, looked up): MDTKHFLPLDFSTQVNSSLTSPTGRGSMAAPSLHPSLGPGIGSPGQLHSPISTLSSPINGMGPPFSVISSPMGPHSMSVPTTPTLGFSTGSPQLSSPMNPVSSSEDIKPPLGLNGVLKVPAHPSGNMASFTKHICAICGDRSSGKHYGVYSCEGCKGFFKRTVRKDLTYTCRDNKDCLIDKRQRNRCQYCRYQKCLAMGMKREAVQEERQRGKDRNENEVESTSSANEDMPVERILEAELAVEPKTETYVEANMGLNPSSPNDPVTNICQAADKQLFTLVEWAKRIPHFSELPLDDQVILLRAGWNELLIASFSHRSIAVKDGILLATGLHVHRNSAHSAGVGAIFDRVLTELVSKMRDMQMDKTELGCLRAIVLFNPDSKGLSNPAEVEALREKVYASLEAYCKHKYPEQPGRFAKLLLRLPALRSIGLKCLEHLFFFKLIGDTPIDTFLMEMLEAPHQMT

Structure (SMILES) | Potency [1] | Potency [2] | Potency [3] | Potency [4] | Potency [5] | Potency [6] | Potency [7] | Potency [8] | Potency [9] | Potency [10] | Potency [11] | Potency [12] | max response [13] | max response [14] | Potency [15] | activity change % (negative = inhibition) [16] | Potency [17] | Potency [18] | max response [19] | Potency [20]
CC1=C(/C=C/C(C)=C/C=C/C(C)=C/C=O)C(C)(C)CCC1 | 21.5 µM (active) | 53.9 µM (active) | 42.3 µM (active) | 25.1 µM (active) | 15.8 µM (active) | 39.8 µM (active) | 31.6 µM (active) | 39.8 µM (active) | 39.8 µM (active) | 31.6 µM (active) | 39.8 µM (active) | inactive | -0.803% | -29.6% (inactive) | inactive | – | – | – | – | –
S=C(NC1CCCCC1)NC1CCCCC1 | > 92 µM (inactive) | – | – | inactive | inactive | inactive | inactive | inactive | inactive | inactive | inactive | inactive | -2.99% | -14.3% (inactive) | inactive | 30% (inactive) | inactive | inactive | 8.83% (inactive) | –
CC(C)(C)C(=O)C1C(=O)c2ccccc2C1=O | – | – | 20.1 µM (active) | – | inactive | inactive | inactive | inactive | – | – | inactive | – | – | – | inactive | 12.3% (inactive) | inactive | – | -2.46% (inactive) | –
Nc1cc(C(=O)O)c(O)c(S(=O)(=O)O)c1 | > 92 µM (inactive) | > 92 µM (inactive) | > 92 µM (inactive) | inactive | inactive | inactive | inactive | inactive | inactive | inactive | inactive | inactive | 12.7% | 3.86% (inactive) | inactive | -10.1% (inactive) | inactive | inactive | 1.39% (inactive) | > 92 µM (inactive)
O=Nc1ccc(Nc2ccccc2)cc1 | 3.86 µM (active) | 30.8 µM (active) | 11.5 µM (active) | 2.51 µM (active) | – | – | – | – | – | – | – | inactive | – | – | inactive | – | inactive | – | – | > 92 µM (inactive)
O=C1c2ccccc2C(=O)C1(O)O | 34.4 µM (active) | – | – | – | 1.58 µM (active) | – | inactive | – | – | – | – | inactive | -5.61% | 29.7% (inactive) | inactive | -4.45% (inactive) | inactive | – | 1% (inactive) | > 92 µM (inactive)
C=CC1CO1 (stereo not given) | > 92 µM (inactive) | > 92 µM (inactive) | > 92 µM (inactive) | inactive | inactive | inactive | inactive | inactive | inactive | inactive | inactive | inactive | -2.46% | -9.54% (inactive) | inactive | 4.27% (inactive) | inactive | inactive | 4.12% (inactive) | > 92 µM (inactive)
Nc1ccc2c(c1)C(=O)c1ccccc1C2=O | 49.6 µM (inactive) | > 92 µM (inactive) | – | – | – | – | inactive | inactive | – | – | inactive | inactive | -11.8% and -6.92% | 7.8% (inactive) and -4.23% (inactive) | 1.5 µM (active) | -15.9% (inactive) | inactive | inactive | – | –
CCCCCCc1ccc(-c2ccc(C#N)cc2)cc1 | > 92 µM (inactive) | > 92 µM (inactive) | > 92 µM (inactive) | inactive | inactive | – | inactive | inactive | inactive | inactive | inactive | inactive | -7.3% | -14.6% (inactive) | inactive | 6.73% (inactive) | – | – | -10.6% (inactive) | > 92 µM (inactive)
